The values that follow come from PubChem BioAssay.

Assay [1] deals with Albumin (Bos taurus) (UniProt P02769). As to the kind of experiment: compounds binding labelled BSA control protein – biochemical, small-molecule microarray, Alexa647 label, 635/667 nm fluorescence, artefact control for SMM control protein annotation, profiling panel (AID 1118).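 Also: score merges 667 nm emission intensity and signal-to-noise per printed compound spot.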 To be noted: BSA-A647 binding, fluorescence 635 nm, higher = more signal.
A short description of assay [2]: probe aXIP binding to arrayed compounds – biochemical, NeuroSMM set, 635/667 nm fluorescence, primary screen (AID 1119).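 Also: probe is the protein aXip251-270 applied at 1 µg/mL to compound-printed slides; binding of probe to printed compounds measured as 667 nm fluorescence plus signal to noise.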 To be noted: small-molecule microarray, higher = more signal, called active from +8 up or from −8 down.
Assay [3] in a line: probe aNOTCH3 binding on compound microarray – biochemical, small-molecule microarray, 635/667 nm fluorescence, primary screen (AID 1120).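 Also: probe is a biotin-tagged antibody raised against NOTCH3 rather than NOTCH3 protein; score merges spot fluorescence near 667 nm with spot signal to noise.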 The following applies: higher = more signal.
Assay [4] is described as follows: probe aNOTCH2 binding on compound microarray – biochemical, small-molecule microarray, 635/667 nm fluorescence, primary screen (AID 1121).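 Also: score merges feature fluorescence read at 667 nm with its signal to noise.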 The following applies: higher = more signal.
Assay [5] has as its target Carbonic anhydrase 2 (Homo sapiens) (UniProt P00918). As to the kind of experiment: compounds binding carbonic anhydrase 2 – biochemical, small-molecule microarray, Alexa647-labelled CAII, profiling panel (AID 1122). To be noted: CAII-A647 binding fluorescence, higher = more signal.
A short description of assay [6]: COS7 lysate on small-molecule microarray, probe aHis, 635 nm (AID 1123).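 Also: z-score combines 667nm fluorescence intensity with signal-to-noise per printed compound spot.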 To be noted: COS7 cell lysate, fluorescence, higher = more signal.
Assay [7] can be described thus: probe aLAP1 signal on lysate-treated microarray – cell lysate, small-molecule microarray, COS7 lysate, primary screen (AID 1124).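 Also: lysate comes from COS7 cells expressing LAP1 and is applied at 0.3 µg/mL; score merges spot fluorescence near 667 nm with signal-to-noise over triplicate slides.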 The following applies: probe aLAP1, fluorescence, higher = more signal.
In assay [8] the test system is Sam68 (KHDRBS1). As to the kind of experiment: compounds binding KHDRBS1 protein – biochemical, small-molecule microarray, 635 nm fluorescence, primary screen (AID 1125).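 Also: score merges 667 nm channel intensity with signal to noise over triplicate slides.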 The following applies: higher = more signal.
The subject of assay [9] is Chordin-like protein 2 (CHRDL2). As to the kind of experiment: compounds binding chordin-like 2 – biochemical, small-molecule microarray, 635 nm fluorescence, primary screen (AID 1126).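 Also: printed compound slides probed with Chrdl2 protein at 4 µg/mL for 1 h at 4 C; score merges 667 nm emission intensity with signal to noise over three replicate slides.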 To be noted: fluorescence 635 nm, higher = more signal.
In assay [10] the target is Concanavalin-A (Canavalia ensiformis) (UniProt P02866). As to the kind of experiment: compounds binding concanavalin A lectin – biochemical, small-molecule microarray, Alexa647 label, 635 nm, artefact control for SMM control protein annotation, primary screen (AID 1127).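 Also: z combines 667 nm emission intensity with signal-to-noise across three replicate slides.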 The following applies: ConA-A647 binding fluorescence, higher = more signal.
A short description of assay [11]: compounds binding Alexa647 anti-His antibody – biochemical, small-molecule microarray, 635 nm fluorescence, artefact control for SMM control protein annotation, primary screen (AID 1128).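 Also: score merges feature fluorescence with signal-to-noise for each printed compound spot.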 The following applies: higher = more signal.
The subject of assay [12] is Human papillomavirus type 1a E7 protein (residues 1-88). As to the kind of experiment: HPV1a E7 small-molecule binders, primary screen, biochemical, small-molecule microarray, residues 1-88, 635 nm (AID 1129). To be noted: small-molecule microarray binding, fluorescence 635 nm; higher = more signal.
Assay [13] addresses Focal adhesion kinase 1 (Homo sapiens) (UniProt Q05397). As to the kind of experiment: PTK2 protein binding on printed compound slides – biochemical, small-molecule microarray, 635/667 nm fluorescence, BSA, DTT, primary screen (AID 1130).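 Also: composite of spot emission at 667 nm and signal to noise over triplicate slides.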 To be noted: 635 nm fluorescence, higher = more signal.
The test system of assay [14] is Fibrinogen (Alexa647-labelled). As to the kind of experiment: Alexa647-fibrinogen binding to printed small molecules – biochemical, small-molecule microarray, 635/667 nm fluorescence, artefact control for SMM control-protein annotation, profiling panel (AID 1131).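 Also: z-score merges 667 nm fluorescence with per-spot signal-to-noise over triplicate slides.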 The following applies: fibrinogen-A647 binding fluorescence, higher = more signal.
Assay [15] concerns the target Follistatin (Homo sapiens) (UniProt P19883). As to the kind of experiment: FST protein binding to printed compounds – biochemical, small-molecule microarray, 635/667 nm fluorescence, primary screen (AID 1132). The following applies: 635 nm fluorescence, higher = more signal.
For assay [16], the target named is Fibroblast growth factor 2 (Homo sapiens) (UniProt P09038). As to the kind of experiment: basic fibroblast growth factor binding to printed compounds – biochemical, small-molecule microarray, 635/667 nm fluorescence, primary screen (AID 1133). The following applies: FGF2, fluorescence 635/667, higher = more signal.
The nature of assay [17]: JC-1 mitochondrial potential readout, lung cancer cells – cell-based, A549, JC-1 fluorescence, basal, 24 h, 100 nL, profiling panel (AID 1138).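 Also: A549 lung adenocarcinoma cells under basal conditions with no added stimulus; test concentration not given here.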 The following applies: higher = more signal.
For assay [18], the system named is Lefty1. As to the kind of experiment: Lefty1 protein binding to printed compounds – biochemical, small-molecule microarray, 635/667 nm fluorescence, primary screen (AID 1139). To be noted: fluorescence 635/667, higher = more signal.
In assay [19] the test system is wheat germ agglutinin (Triticum aestivum), Alexa647-labelled. As to the kind of experiment: Alexa647-WGA lectin binding to printed small molecules – biochemical, small-molecule microarray, 635/667 nm fluorescence, artefact control for SMM control-protein annotation, profiling panel (AID 1140).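 Also: score merges 667 nm feature emission with signal to noise over triplicate slides.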 The following applies: WGA-A647 binding, 635 nm fluorescence, higher = more signal.

Assay [20] addresses Luciferin 4-monooxygenase (Photinus pyralis) (UniProt P08659). As to the kind of experiment: inhibition of purified Photinus pyralis luciferase – biochemical, luminescence, purified enzyme, 2006 set, primary screen (AID 1141).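 Also: cell-free assay with purified firefly luciferase at 100 ng per well in PBS; test concentration not given here.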 The following applies: purified firefly luciferase, SteadyGlo luminescence, 30 min; higher = more signal, called active from +8 up or from −8 down.

Active and inactive are the calls of the source.

Sequence of Follistatin (Homo sapiens) (P19883 whole entry, looked up): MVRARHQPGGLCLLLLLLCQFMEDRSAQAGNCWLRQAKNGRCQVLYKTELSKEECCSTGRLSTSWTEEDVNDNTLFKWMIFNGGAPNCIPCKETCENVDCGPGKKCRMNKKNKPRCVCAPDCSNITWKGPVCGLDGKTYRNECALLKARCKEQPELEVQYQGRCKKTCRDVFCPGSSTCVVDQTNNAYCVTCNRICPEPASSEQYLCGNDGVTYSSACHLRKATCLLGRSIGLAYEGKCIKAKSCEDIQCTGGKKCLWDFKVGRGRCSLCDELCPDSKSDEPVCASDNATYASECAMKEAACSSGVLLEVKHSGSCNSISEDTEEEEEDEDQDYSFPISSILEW
Sequence of Concanavalin-A (Canavalia ensiformis) (P02866 whole entry, looked up): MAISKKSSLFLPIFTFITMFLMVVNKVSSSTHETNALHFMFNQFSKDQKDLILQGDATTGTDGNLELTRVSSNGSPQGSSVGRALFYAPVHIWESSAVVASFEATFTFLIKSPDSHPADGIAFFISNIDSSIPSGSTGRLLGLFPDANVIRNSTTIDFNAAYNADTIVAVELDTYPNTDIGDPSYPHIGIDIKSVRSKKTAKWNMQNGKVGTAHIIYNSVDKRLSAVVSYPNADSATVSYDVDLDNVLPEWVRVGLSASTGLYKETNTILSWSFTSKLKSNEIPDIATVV
Sequence of Focal adhesion kinase 1 (Homo sapiens) (Q05397 whole entry, looked up): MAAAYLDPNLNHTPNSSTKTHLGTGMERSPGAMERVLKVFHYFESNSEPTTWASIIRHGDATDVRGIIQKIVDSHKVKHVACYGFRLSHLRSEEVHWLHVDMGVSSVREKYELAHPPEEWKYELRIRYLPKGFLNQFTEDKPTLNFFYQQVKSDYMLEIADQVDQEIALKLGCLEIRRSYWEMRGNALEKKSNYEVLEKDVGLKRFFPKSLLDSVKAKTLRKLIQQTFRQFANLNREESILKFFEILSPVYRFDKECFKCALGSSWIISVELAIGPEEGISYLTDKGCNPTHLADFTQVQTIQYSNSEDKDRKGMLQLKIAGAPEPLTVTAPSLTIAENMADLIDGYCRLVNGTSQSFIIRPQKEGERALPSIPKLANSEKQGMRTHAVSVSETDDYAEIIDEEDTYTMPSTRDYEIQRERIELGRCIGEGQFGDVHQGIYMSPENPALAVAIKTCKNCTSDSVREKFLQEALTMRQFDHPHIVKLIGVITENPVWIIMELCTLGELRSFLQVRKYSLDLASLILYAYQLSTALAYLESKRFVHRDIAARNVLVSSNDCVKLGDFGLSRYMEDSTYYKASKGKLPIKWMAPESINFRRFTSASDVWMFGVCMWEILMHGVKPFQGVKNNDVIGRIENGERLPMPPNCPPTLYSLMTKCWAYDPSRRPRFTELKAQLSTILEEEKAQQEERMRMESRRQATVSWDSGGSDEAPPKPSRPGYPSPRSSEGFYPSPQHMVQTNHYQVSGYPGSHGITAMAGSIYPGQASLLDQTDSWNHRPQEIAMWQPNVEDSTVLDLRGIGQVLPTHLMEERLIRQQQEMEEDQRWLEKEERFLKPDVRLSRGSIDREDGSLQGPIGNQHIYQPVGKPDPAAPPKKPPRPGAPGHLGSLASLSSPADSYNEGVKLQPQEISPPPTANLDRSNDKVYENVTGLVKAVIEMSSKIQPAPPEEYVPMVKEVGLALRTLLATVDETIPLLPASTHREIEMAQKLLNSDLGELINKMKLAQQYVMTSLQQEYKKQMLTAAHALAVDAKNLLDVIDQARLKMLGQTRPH
Sequence of Albumin (Bos taurus) (P02769 whole entry, looked up): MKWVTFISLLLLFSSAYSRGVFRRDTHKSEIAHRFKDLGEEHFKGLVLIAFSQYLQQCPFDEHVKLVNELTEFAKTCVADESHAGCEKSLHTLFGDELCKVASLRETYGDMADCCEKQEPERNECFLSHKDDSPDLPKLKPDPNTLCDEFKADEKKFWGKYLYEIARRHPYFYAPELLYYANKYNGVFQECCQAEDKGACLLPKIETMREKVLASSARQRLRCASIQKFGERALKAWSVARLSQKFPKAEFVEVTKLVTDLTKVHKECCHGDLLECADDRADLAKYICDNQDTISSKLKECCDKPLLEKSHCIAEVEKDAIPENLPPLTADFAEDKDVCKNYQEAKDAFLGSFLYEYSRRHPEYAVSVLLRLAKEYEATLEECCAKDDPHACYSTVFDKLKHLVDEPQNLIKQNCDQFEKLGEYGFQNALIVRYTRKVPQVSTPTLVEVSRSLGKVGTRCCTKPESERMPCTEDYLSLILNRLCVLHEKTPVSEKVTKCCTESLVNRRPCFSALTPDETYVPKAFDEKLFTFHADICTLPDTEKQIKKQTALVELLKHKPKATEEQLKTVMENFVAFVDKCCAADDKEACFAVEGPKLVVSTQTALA
Sequence of Luciferin 4-monooxygenase (Photinus pyralis) (P08659 whole entry, looked up): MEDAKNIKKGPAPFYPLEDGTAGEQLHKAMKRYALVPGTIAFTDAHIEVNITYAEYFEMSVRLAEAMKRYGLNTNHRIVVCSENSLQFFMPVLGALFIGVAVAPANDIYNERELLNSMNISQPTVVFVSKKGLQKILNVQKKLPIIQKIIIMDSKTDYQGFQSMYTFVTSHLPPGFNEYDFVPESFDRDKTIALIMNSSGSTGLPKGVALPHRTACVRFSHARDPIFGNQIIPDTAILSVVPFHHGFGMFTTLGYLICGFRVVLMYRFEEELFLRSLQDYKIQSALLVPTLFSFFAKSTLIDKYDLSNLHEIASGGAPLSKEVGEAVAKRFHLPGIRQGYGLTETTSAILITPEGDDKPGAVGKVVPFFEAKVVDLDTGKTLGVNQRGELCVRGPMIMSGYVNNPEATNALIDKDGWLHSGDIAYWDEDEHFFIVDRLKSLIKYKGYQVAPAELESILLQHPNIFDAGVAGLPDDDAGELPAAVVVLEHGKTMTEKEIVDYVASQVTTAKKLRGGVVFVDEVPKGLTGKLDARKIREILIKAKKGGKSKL
Sequence of Fibroblast growth factor 2 (Homo sapiens) (P09038 whole entry, looked up): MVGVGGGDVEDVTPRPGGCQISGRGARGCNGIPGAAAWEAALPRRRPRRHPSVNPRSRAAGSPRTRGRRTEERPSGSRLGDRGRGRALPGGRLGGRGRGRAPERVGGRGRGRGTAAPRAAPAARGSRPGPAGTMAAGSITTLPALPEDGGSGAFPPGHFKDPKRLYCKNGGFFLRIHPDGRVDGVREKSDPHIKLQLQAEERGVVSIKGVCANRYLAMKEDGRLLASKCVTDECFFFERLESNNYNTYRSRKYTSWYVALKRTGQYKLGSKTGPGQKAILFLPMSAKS

In the case of `CCCCCN1CC=CC23O[C@@H]4/C=C\CCC(C)OC(=O)C4[C@H]2C(=O)N(CCCO)[C@@H]3C1=O` (stereo not given in full), the composite z-score in [1] is -1.27; in [3], -0.357; in assay [4], -0.161; in assay [5], 0.97; in assay [6] it was 0.1; in [7] it was 1.62. Besides, the composite z-score was -0.237 in assay [8]; -1.15 in assay [9]; -0.521 in assay [10]; -1.7 in assay [11]; -0.719 in assay [12]; -0.249 in assay [13]. Further, the composite z-score in [14] was -1.63; in [15], -1.3; in [16], -0.965; in assay [18], -1.2; in assay [19], -1.08. The composite Z-score in assay [2] is 0.58 (inactive). Besides, the z-score in assay [17] is 0.684; in assay [20], -0.637 (inactive).
Take `CC1CC/C=C\[C@H]2OC34C=CCN(C(C)C)C(=O)[C@H]3N(C(CO)C(C)C)C(=O)[C@@H]4C2C(=O)O1` (stereo not given in full): the composite z-score in [1] is -0.314; in [3] it was -0.15; in assay [4] it was -0.125; in assay [5], 0.831; in assay [6], 0.669; in [7] it was -0.0978. For the same compound, the composite z-score is -1.57 in assay [8]; -1.36 in assay [9]; -2.39 in assay [10]; -1.64 in assay [11]; -2 in assay [12]; 1 in assay [13]. The composite z-score in assay [14] was -1.9; in [15] it was -0.459; in assay [16] it was -0.294; in assay [18], -1.02; in assay [19], -2.12. Besides, in assay [2], the composite Z-score is -0.481 (inactive). The results for the z-score in assay [17] and in [20] were 1.01 and -1.3 (inactive), respectively.
For the compound `C[N+](C)(C)CCCC[C@@H]1NC(=O)[C@H]2C[C@@H](C(=O)NCCCCCN)[C@@H](c3cccc(OCCO)c3)N2C1=O`, the composite z-score was 0.913 in assay [1]; 0.23 in assay [3]; -0.0633 in [4]; 0.801 in [5]; 2.41 in [6]; 1.34 in assay [7]. The composite z-score in assay [8] is 0.965; in assay [9] it was -0.0742; in [10], 1.13; in assay [11] it was 2.45; in assay [12], 1.07; in assay [13], 0.535. For the same compound, the composite z-score in assay [14] came to 0.789; in [15], 1.19; in [16], 0.327; in [18], 0.17; in [19] it was 1.1. The composite Z-score in [2] was 0.268 (inactive). The figures for the z-score in assay [17] and in [20] were -0.102 and -0.714 (inactive), respectively.
Turning to `O=C1c2ccccc2[C@](Cc2ccccc2I)(C(=O)O)[C@H](c2ccc(CO)cc2)N1Cc1ccccc1Cl`, the composite z-score was 0.953 in [1]; -0.014 in assay [3]; -0.0633 in assay [4]; 0.608 in [5]; 2.24 in assay [6]; 1.07 in assay [7]. The composite z-score was 1.3 in assay [8]; -0.912 in assay [9]; 0.944 in [10]; 1.99 in assay [11]; 1.19 in [12]; 1.04 in [13]. Besides, the composite z-score in [14] was -0.113; in assay [15], 0.0645; in assay [16], -0.354; in assay [18] it was 0.0911; in assay [19] it was 0.507. Also, the composite Z-score in assay [2] is 1.61 (inactive). In addition, the z-score in assay [17] was 0.712; in [20] it was -1.28 (inactive).
For the compound `C=C(C(=O)CC[C@@H](OC(C)=O)c1ccccc1OCCO)C(C)C`, the composite z-score in [1] was -0.952; in assay [3] it was -0.0647; in assay [4], -0.167; in [5], 0.664; in assay [6], -0.152; in assay [7], -0.0507. The composite z-score was -0.247 in assay [8]; -0.38 in assay [9]; -0.779 in assay [10]; 0.138 in assay [11]; -1.28 in [12]; -0.485 in assay [13]. Further, the composite z-score in assay [14] is -0.314; in [15], 0.164; in assay [16], 0.398; in [18], 0.342; in assay [19] it was -0.242. Also, the composite Z-score in [2] was 0.222 (inactive). For the same compound, the z-score in [17] was 1.29; in assay [20] it was -1.35 (inactive).
